Screens (PubChem)
MCF10A rerep – A quantitative high throughput screen for small molecules that induce DNA re-replication in MCF 10a normal breast cells | MCF 10A DNA re-replication, Hoechst nuclear intensity, 48 h | Potency, µM (highest dose often 46.1 µM), hits mostly activators | actives 2.9% (n = 350,000) | AID 624296, 2012; further: nearly all actives have a fitted effect of over 50% in size
SW480 rerep – A quantitative high throughput screen for small molecules that induce DNA re-replication in SW480 colon adenocarcinoma cells. Potency, µM (doses to about 46.1 µM), actives largely listed as activators. actives 1.8% (n = 340,000). SW480 DNA re-replication, Hoechst DNA content imaging, 48 h. AID 624297, 2012; further: nearly all actives have a fitted effect of over 55% in size
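First, 250 cells per well were seeded. Next, compound or vehicle (23 nL) was pinned in, plates sat 48 hr at 37 C. Finally Hoechst was added for 40 min before fluorescence scanning.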
IL1B secr inh – qHTS for Inhibitors of Inflammasome Signaling: IL-1-beta AlphaLISA Primary Screen. THP-1 LPS/ATP IL-1B secretion, AlphaLISA, 16 h; hits give low values. activity change, % at 57.5 µM. actives 4.7% (n = 360,000); in the data active means activity change below about -50%; inconclusive means mostly about -30% to -49%
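Secreted IL-1B measured by AlphaLISA bead assay after 16 h compound exposure of THP-1 cells; compounds (final up to 57.5 uM) added 1 h before LPS (250 ng/mL) and ATP (1.25 mM) stimulation; lower signal means less secretion.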
RORg inh – qHTS for inhibitors of ROR gamma transcriptional activity; Nuclear receptor ROR-gamma (Mus musculus), P51450; Drosophila S2 Gal4-RORgamma UAS-luciferase reporter, 20 h; Potency, µM (doses to about 53.6 µM), hits mostly inhibitors; actives 5.4% (n = 310,000); further: nearly all actives have a fitted effect of over 60% in size
Target sequence (P51450 whole entry, looked up, the tested form may be a part): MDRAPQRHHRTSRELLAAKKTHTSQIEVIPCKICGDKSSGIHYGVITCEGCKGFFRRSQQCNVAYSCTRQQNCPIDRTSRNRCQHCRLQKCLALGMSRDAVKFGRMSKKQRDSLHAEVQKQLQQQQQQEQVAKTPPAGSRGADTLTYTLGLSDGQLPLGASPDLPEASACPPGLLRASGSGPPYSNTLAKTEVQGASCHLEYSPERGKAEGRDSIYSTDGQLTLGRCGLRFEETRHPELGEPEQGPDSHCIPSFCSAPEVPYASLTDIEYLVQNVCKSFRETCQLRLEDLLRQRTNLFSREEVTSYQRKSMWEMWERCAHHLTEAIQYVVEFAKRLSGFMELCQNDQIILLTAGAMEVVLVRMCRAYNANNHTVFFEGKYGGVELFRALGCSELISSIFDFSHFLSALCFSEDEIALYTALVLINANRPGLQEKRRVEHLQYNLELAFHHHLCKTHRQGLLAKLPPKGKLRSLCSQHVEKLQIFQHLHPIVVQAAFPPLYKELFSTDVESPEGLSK
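Compounds are pin-transferred onto Drosophila Schneider cells expressing a copper-inducible Gal4–ROR gamma transactivation domain fusion. After 1 hr, copper sulfate is added to 700 uM final; luciferase is read 20 hr later.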
VP16 counter – VP16 counterscreen qHTS for inhibitors of ROR gamma transcriptional activity | Drosophila S2 Gal4-VP16 UAS-luciferase, luminescence, 20 h | AID 2546, 2010 | actives 3.5% (n = 310,000) | Potency, µM (titrated, usually from 53.6 µM), hits mostly inhibitors;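 further: Gal4-VP16 expression switched on by copper sulfate through the metallothionein promoter; nearly all actives have a fitted effect of over 50% in size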
Numbers stand for hits; [ ] = remark or other dose. This is a sample that favours compounds with a hit; in the whole collection about 11% have one here. Unless noted, the call rests on the fitted dose curve; in most records, active means well fitted curve in the direction sought with a large enough effect; inconclusive means small, poorly fitted or top-dose-only effect, or another doubt; inactive means no such curve, though single readings can be large; an effect the other way counts as inactive or inconclusive.

`COc1cc(C2NC(=O)NC(c3ccccc3)=C2C(C)=O)cc(Cl)c1OCC(=O)O` (centres undefined) gave MCF10A rerep inactive, SW480 rerep inactive, IL1B secr inh inactive, RORg inh inactive and VP16 counter inactive.
COc1ccc(-c2nn(-c3ccccc3)cc2/C=N/NC(=O)c2ccc3c(c2)OCO3)cc1 was read as RORg inh 2.51µM and VP16 counter inactive.
For O=C(CC(O)(c1ccccc1)c1ccccc1)Nc1ccccn1 the results were MCF10A rerep inactive, SW480 rerep inactive and IL1B secr inh inactive.
For O=S(=O)(Cc1ccc(Cl)cc1)Nc1ccc2c(c1)OCO2 the results were MCF10A rerep inactive, SW480 rerep inactive, IL1B secr inh -53, RORg inh inactive and VP16 counter inactive.
For Cc1ccc(-n2cc(CNCCCN3CCCC3=O)c(-c3ccc(F)cc3)n2)cc1 the results were MCF10A rerep inactive, SW480 rerep inconclusive, IL1B secr inh -68, RORg inh inactive and VP16 counter inactive.
CC(=O)[C@@]1(O)CCC2C3C=CC4=CC(=O)CC[C@]4(C)C3CC[C@@]21C (some centres undefined) was read as MCF10A rerep inactive, SW480 rerep inactive and IL1B secr inh inactive.
COc1cccc2c1C(=O)c1c(O)c3c(c(O)c1C2=O)CC(O)(C(C)=O)CC3OC1CC(O)C(O)C(C)O1 (centres undefined) was read as MCF10A rerep inactive, SW480 rerep inconclusive and IL1B secr inh -103.3.
`CC(C)CNS(=O)(=O)c1ccc(CCC(=O)Nc2cc(Cl)ccc2Oc2ccccc2)cc1` gave MCF10A rerep inactive, SW480 rerep 7.31µM, IL1B secr inh inconclusive, RORg inh inactive and VP16 counter inactive.
Screening Fc1ccc(-n2cc(CNCCc3ccccn3)c(-c3ccccc3Cl)n2)cc1 returned MCF10A rerep inconclusive, SW480 rerep inactive, IL1B secr inh -74, RORg inh inconclusive and VP16 counter inactive.
CC(C)Nc1ncnc2c1ncn2[C@H]1CN(Cc2ccc(Cl)cc2)C[C@@H](CO)O1 was read as IL1B secr inh inactive.
Screening COc1ccccc1/C=C/C(=O)Oc1cccc2cccnc12 returned MCF10A rerep inconclusive, SW480 rerep inconclusive, IL1B secr inh inactive, RORg inh 3.16µM and VP16 counter 5.62µM.
For COc1ccc(CN2CCN(Cc3cccc(OC)c3)C(CCO)C2)cc1 (centres undefined) the results were MCF10A rerep inactive, SW480 rerep inactive, IL1B secr inh inactive, RORg inh inactive and VP16 counter inactive.
For COCCNC(=O)C(=O)N/N=C/c1ccc(C(=O)OC)cc1 the results were MCF10A rerep inactive, SW480 rerep inactive, IL1B secr inh inactive, RORg inh inactive and VP16 counter inactive.
Cc1cc(C)c(S(=O)(=O)Nc2cc(SCC(=O)O)c(O)c3ccccc23)cc1C was read as MCF10A rerep inconclusive, SW480 rerep inconclusive, IL1B secr inh -87.7, RORg inh 11.2µM and VP16 counter inconclusive.
CSc1cccc(NC(=S)NN(C)C)c1 was read as MCF10A rerep inactive, SW480 rerep inactive, IL1B secr inh inactive, RORg inh 3.16µM and VP16 counter 10µM.
Screening COc1ccc(CN2C(=O)CCC2(C)c2nnnn2Cc2ccccc2)cc1 (centres undefined) returned IL1B secr inh inactive.
Cc1cccc(Cl)c1NC(=S)NCCc1ccccn1 was read as MCF10A rerep inactive, SW480 rerep inactive, IL1B secr inh inactive, RORg inh inconclusive and VP16 counter inconclusive.
Screening Cc1ccccc1Oc1nc(-c2ccccn2)nc2ccccc12 returned MCF10A rerep inactive, SW480 rerep inactive, IL1B secr inh inconclusive, RORg inh 0.316µM and VP16 counter 1.26µM.
`Cc1ccccc1C(=O)N1CCC1(C)C(=O)NC(C)C` (centres undefined) gave IL1B secr inh inactive.
`C=CCC1C=CC(Oc2ccc(F)cc2C)C(CO)O1` (centres undefined) gave RORg inh inactive[10 µM] and VP16 counter inactive[10 µM].
`Cc1ccc2oc(C(=O)N(C)Cc3ccc(C)o3)c(C)c2c1` gave MCF10A rerep 23µM, SW480 rerep inconclusive, IL1B secr inh inactive, RORg inh inactive and VP16 counter inactive.
CC1(C(=O)NCc2ccco2)Cc2c(-c3ccccc3)ccnc2O1 (centres undefined) was read as IL1B secr inh inactive.
Screening CCOc1ccccc1-c1nnc2n1N=C(c1c(OC)cccc1OC)CS2 returned RORg inh inactive and VP16 counter inactive.
For CSc1nc(Sc2ccccc2Cl)c2ccccc2n1 the results were MCF10A rerep 23.1µM, SW480 rerep inconclusive, IL1B secr inh inactive, RORg inh inconclusive and VP16 counter inactive.
For O=C(Nc1cc(S(=O)(=O)N2CCCCCC2)ccc1OCC(F)(F)F)c1cnccn1 the results were MCF10A rerep inactive, SW480 rerep inactive and IL1B secr inh inactive.
For Cc1ccc(S(=O)(=O)/N=C2/C=C(C3C(=O)CC(C)(C)CC3=O)C(=O)c3ccccc32)cc1 the results were MCF10A rerep inconclusive, SW480 rerep inconclusive, IL1B secr inh inactive, RORg inh 11.2µM and VP16 counter inconclusive.
Screening CCOC(=O)C1(C)CCCN(C(=O)c2ccccc2C(F)(F)F)C1 (centres undefined) returned IL1B secr inh inactive.
Cc1ccc(/C=C/c2nc3ccccc3c(=O)n2CCc2ccccc2)cc1 was read as MCF10A rerep inconclusive, SW480 rerep inactive, IL1B secr inh inactive, RORg inh inactive and VP16 counter inactive.
For Cc1ccc(/C=N/NC(=O)c2cccc(S(=O)(=O)Nc3ccccc3Cl)c2)s1 the results were MCF10A rerep inactive, SW480 rerep inactive, IL1B secr inh inactive, RORg inh 7.1µM and VP16 counter 5µM.
`Cc1cc(N2CCC(C)CC2)nc(-n2nc(C)cc2C)n1` gave MCF10A rerep inactive, SW480 rerep inactive, IL1B secr inh inactive, RORg inh 0.398µM and VP16 counter 1.26µM.
